NPSR antag = blocks cAMP signaling of the human neuropeptide S receptor. CHO-NPSR cells, cAMP TR-FRET, antagonist mode. actives 1% (n = 220,000). Potency, µM (top dose mostly 38.3 µM), for the others: at the highest dose activity change, negative = inhibition, most hits filed as inhibitors; note: nearly all actives have a fitted effect of over 50% in size
Target sequence (Q6W5P4 whole entry, looked up): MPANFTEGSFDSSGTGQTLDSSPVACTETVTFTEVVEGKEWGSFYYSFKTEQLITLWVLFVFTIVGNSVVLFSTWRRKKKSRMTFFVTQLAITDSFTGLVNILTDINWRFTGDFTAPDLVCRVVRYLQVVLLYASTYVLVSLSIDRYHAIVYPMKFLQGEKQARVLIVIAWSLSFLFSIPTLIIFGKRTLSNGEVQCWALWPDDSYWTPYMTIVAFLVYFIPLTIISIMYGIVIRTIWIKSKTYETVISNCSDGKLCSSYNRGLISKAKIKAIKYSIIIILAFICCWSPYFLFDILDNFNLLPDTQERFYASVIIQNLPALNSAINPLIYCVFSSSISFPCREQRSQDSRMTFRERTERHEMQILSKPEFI
Tau fluor cs = counter-screen for tau fibril formation inhibitors | tau K18 P301L Alexa594 fluorescence, heparin fibrillization | Potency, µM (highest dose often 57.7 µM), without a hit: at the top dose activity change, negative = decrease | actives 0.93% (n = 280,000) | AID 1463; note: nearly all actives have a fitted effect of over 55% in size
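Human tau K18 P301L (15 uM unlabeled, 0.24 uM Alexa 594-labeled) in 100 mM sodium acetate pH 7 with 20 uM heparin, 6 hr at 37 C. ThT 30 uM added, 1 hr ambient; Alexa 594 FP and total fluorescence read at 555/632 nm.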
Tau fibril FP = inhibitors of human tau fibril formation | actives 0.39% (n = 280,000) | Potency, µM (titrated, usually from 57.7 µM), inactives show at the top dose activity, negative = inhibition, hits mostly inhibitors | P10636 | K18 P301L tau heparin fibrillization, Alexa594 FP, 6 h; note: nearly all actives have a fitted effect of over 55% in size
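Human K18 P301L fragment (15 uM unlabeled plus 0.24 uM Alexa 594-labeled) in 100 mM sodium acetate pH 7 with compound, aggregation induced by 20 uM heparin for 6 hr at 37 C. ThT (30 uM) added for 1 hr, then Alexa 594 FP read.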
HPGD block = inhibitors of human 15-hydroxyprostaglandin dehydrogenase (HPGD). P15428. purified HPGD, NADH fluorescence kinetic, PGE2 substrate. AID 894. Potency, µM, for inactives: at the highest dose activity change, negative = inhibition, usual class: inhibitors. actives 4.3% (n = 150,000); active = well fitted inhibition curve with a large enough effect, not every such curve was filed as active; inconclusive = small, poorly fitted or top-dose-only effect, or another doubt; inactive = no such curve, though single readings can be large or run the other way
Target sequence (P15428 whole entry, looked up): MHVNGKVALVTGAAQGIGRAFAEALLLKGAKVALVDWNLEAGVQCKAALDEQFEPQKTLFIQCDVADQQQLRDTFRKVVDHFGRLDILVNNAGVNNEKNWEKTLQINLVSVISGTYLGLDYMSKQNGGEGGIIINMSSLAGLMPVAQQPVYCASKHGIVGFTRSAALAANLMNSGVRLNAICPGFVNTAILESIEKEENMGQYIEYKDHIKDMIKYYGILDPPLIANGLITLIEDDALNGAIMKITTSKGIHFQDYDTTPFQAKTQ
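NADH formation kinetics: reaction with 30 uM PGE2 and 1 mM NAD+ (final), 20 nM enzyme, Tris-HCl pH 8 with Tween 20, after 15 min compound preincubation at room temperature. Fluorescence change, last versus first of five reads.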
ALDH1A1 block = inhibitors of human aldehyde dehydrogenase 1A1; Potency, µM (titrated, usually from 75.3 µM), for inactives: top-dose activity, negative = inhibition, most hits filed as inhibitors; actives 7.3% (n = 220,000); P00352; Purified ALDH1A1, NADH fluorescence, propionaldehyde substrate; active = well fitted inhibition curve with a large enough effect, not every such curve was filed as active; inconclusive = small, poorly fitted or top-dose-only effect, or another doubt; inactive = no such curve, though single readings can be large or run the other way;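 note: plate controls were no enzyme wells and a reference inhibitor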
Tau ThT inhib = blocks human tau fibril formation measured by thioflavin T; actives 2.1% (n = 270,000); Potency, µM (series often up to 57.4 µM), without a hit: at the top dose activity, negative = inhibition, hits mostly inhibitors; recombinant tau K18 P301L, heparin-induced fibrillization, ThT fluorescence; note: nearly all actives have a fitted effect of over 55% in size
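ThT emission at 510 nm, taken 1 hr after adding 30 uM dye, quantifies aggregates formed when 20 uM heparin acts on human tau K18 P301L for 6 hr at 37 C.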
Starred values were filed as active, the others as inactive; ? = inconclusive; . = no result given; [ ] = dose if it differs, or a comment. A selection: hits, their analogues and other compounds. The true share with any hit is near 9.5%. Unless noted, calls come from the whole dose curve; as a rule, active = well fitted curve in the direction sought with a large enough effect; inconclusive = small, poorly fitted or top-dose-only effect, or another doubt; inactive = no such curve, though single readings can be large; an effect the other way counts as inactive or inconclusive. Unless noted, % is set by controls: 0 for no effect and ±100 for the full control effect; potency is the fitted concentration of half-maximal effect.

SMILES	NPSR antag	Tau fluor cs	Tau fibril FP	HPGD block	ALDH1A1 block	Tau ThT inhib
CC1N/C(=C\C(=O)c2ccccc2)N(O)C1(C)C (stereo unspecified)	-3%[46.1 µM]	7%	7%	14µM*	-3%	-2%
Cc1cc(C(=O)NCc2ccccc2C)c2c(C)nn(-c3cccc(F)c3)c2n1	.	-14%	-13%	.	.	9%
N#Cc1ccc(/C=C/C(=O)c2ccccc2)cc1	-18%	-11%	-5%	.	8.9µM*	?
Cc1ccc(S(=O)(=O)N(C)C)cc1NC(=O)CSc1ncc(C(F)(F)F)cc1Cl	-41%	-17%	5%	-9%	-1%	-5%
NS(=O)(=O)c1ccc(NC(=O)c2ccc3c(c2)CCN3S(=O)(=O)c2ccccc2)cc1	.	-28%	?	.	.	12%
COc1ccccc1NC(=O)c1sc2cccc(Cl)c2c1Cl	.	-3%	-1%	.	.	-6%
CCc1nc(Nc2ccc3c(c2)OCCO3)c2oc3ccccc3c2n1	?	?	5%	-22%	25µM*	?
CCN(CC)c1ccc(C(=O)NNC(=O)CCl)cc1	-33%	-15%	0%	.	10µM*	?
O=c1cc(-c2ccccc2O)oc2cc(O)ccc12	.	-8%	-16%	?	4%	-7%
COc1ccc(C)cc1NC(=O)Nc1cccc(-c2noc(C)n2)c1	.	?	-3%	.	.	?
C/C(=N\OCc1nc2ccccc2c(=O)n1/N=C/c1cc(C)cc([N+](=O)[O-])c1O)c1ccccc1	?	?	-2%	.	.	4µM*
Brc1ccc(-c2nc(N/N=C/c3cccnc3)c3ccccc3n2)cc1	10µM*	?	?	?	?	-15%
Nc1ccc(-c2nc3ccc(N)cc3s2)cc1	-34%	?	1%	.	.	11µM*
O=C(Cn1cnc2c(nnn2Cc2ccc(Cl)cc2)c1=O)N1CCCc2ccccc21	-7%[46.1 µM]	-8%	-12%	-15%	22µM*	-5%
O=C(NCCc1ccc(Cl)cc1)C1CCC(=O)N1Cc1ccc(F)cc1 (stereo unspecified)	-10%[46.1 µM]	-7%	-3%	1%	2%	-5%
COc1ccc(C(=O)Nc2ccc(C(=O)OCc3cc(=O)n4nc(C5CC5)sc4n3)cc2)cc1	.	-6%	-5%	.	.	15%
O=C(COC(=O)c1ccco1)NCc1ccc2c(c1)OCO2	19%	-3%	4%	.	.	.
CNc1nc(SCc2ccc(C)cc2)nc2c1CCCC2	?	-20%	-3%	?	6.3µM*	?
O=C(N/N=C/c1cn(CCOc2ccccc2)c2ccccc12)c1ccncc1	3%	14µM*[quencher]	3%	-10%	-10%	?
CCn1c2ccc(/C(C)=N\O)cc2c2cc(/C(C)=N\O)ccc21	-12%[46.1 µM]	-14%	-6%	2.8µM*	-2%	-19%
COc1ccc2c(c1)O[C@H](c1ccc3c(c1)OCO3)[C@@H](OC(=O)NCc1ccco1)C2=O	.	-11%	-1%	-11%	-15%	?
O=C1NC(=S)S/C1=C\c1ccc(SCc2ccco2)o1	-29%	?	?	7.1µM*	0.89µM*	4.5µM*
O=C(NCc1ccco1)C1(c2ccc(Br)cc2)CCCC1	-15%[46.1 µM]	-12%	-7%	-16%	0.18µM*	-6%
Cc1ccc(S(=O)(=O)N2CCN(C(=O)CSc3ncc(C(F)(F)F)cc3Cl)CC2)cc1	?	-12%	-9%	-12%	2.8µM*	?
COc1ccc(C(=O)Nc2ccc(N3CCN(C(=O)c4ccccc4)CC3)cc2)cc1[N+](=O)[O-]	-19%	?	10%	.	?	16µM*
SMILES	NPSR antag	Tau fluor cs	Tau fibril FP	HPGD block	ALDH1A1 block	Tau ThT inhib
NC(=O)N1OCC2COc3ccc4ccccc4c3C21 (stereo unspecified)	-3%[46.1 µM]	-12%	-1%	-11%	1%	-10%
COc1ccc(C(=O)NC(=S)NNC(=O)c2cnccn2)cc1OC	-4%[46.1 µM]	-12%	-11%	-19%	28µM*	?
Cc1cccc2cc(CN(Cc3ccc(F)cc3)Cc3nnnn3C3CCCC3)c(=O)[nH]c12	?	3%	-4%	7%	14µM*	-2%
Cc1ccccc1NC(=O)c1csc2c1CCCC2	4%[46.1 µM]	0%	-1%	16µM*	?	8%
CC(C#N)Sc1nc2ccccc2c(=O)n1-c1ccccc1 (stereo unspecified)	-14%[46.1 µM]	-7%	-2%	-5%	4.5µM*	-2%
CCOc1ccc(NC(=O)NCc2ccc3c(c2)CCN3C(C)=O)cc1	.	-12%	3%	.	.	?
Cc1ccc(C2OCC3(CO2)COC(c2ccc(C)cc2)OC3)cc1 (stereo unspecified)	6%	5%	1%	-8%	2%	3%
N#CC1=C(N)C(C#N)(C#N)[C@H](c2c(F)cccc2F)[C@H]2CC3(CC=C12)OCCO3	-1%[46.1 µM]	-19%	?	-26%	?	?
O=C(c1csnn1)N1CCC2(CC1)CCN(c1cccc(-c3ccccc3)c1)CC2	.	.	.	-13%	3%	.
Oc1ccc(/C=N/NC(=S)NC2CC3CCC2C3)cc1 (stereo unspecified)	?	?	?	.	7.1µM*	-10%
CC(C)NC(=O)CSCc1c(F)cccc1Cl	12%[46.1 µM]	1%	5%	16µM*	?	1%
O=S(=O)(NCCc1ccncc1)c1cc(Br)ccc1F	-1%[46.1 µM]	0%	-2%	0%	1%	2%
CCNc1ccc(Br)cc(C(=O)/C=C/c2c(Cl)cccc2Cl)c1=O	?	?	?	8.9µM*	7.9µM*	13µM*
O=C(CNC(=O)c1ccco1)N=Nc1c(O)n(CCc2ccccc2)c2ccccc12	-15%	-17%	-6%	.	.	?
O=C(O)c1cccc(COc2ccc(CO)cc2Cl)c1	-6%[46.1 µM]	-13%	?	-22%	12%	?
Cc1no[n+]([O-])c1COc1ccc(/C=N/n2nnnc2N)cc1	-18%	-11%	-7%	-3%	5%	-2%
CCOC(=O)c1nn(-c2ccc(C)cc2)cc1C(=O)c1ccccc1	?	-15%	-5%	-20%	?	-4%
